The results in this text go back to PubChem BioAssay (EPA / NIEHS).

Results filed as inconclusive are left out. Active and inactive are the calls of the source. How the source made its calls, unless noted: active means hit-call score of the fitted dose curve at least 0.9, where 1 is the maximum; inactive means score below 0.9.

The nature of assay [1]: ATG_NFI_CIS: Attagene CIS-FACTORIAL HepG2 Assay for human Nuclear Factor I (NFI) (AID 2282989). Conditions: HepG2 cis-regulatory reporter, NFI response element transcription; actives raise or lower the signal. An outline of the steps:
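Multiplexed cis-reporter system in human HepG2 cells reports native TF activity as reporter mRNA induction 24 h post-dose. Fragments labelled with 6-FAM, HpaI-digested and resolved by capillary electrophoresis; activity fitted both directions versus DMSO.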

In assay [2] the target is Myc proto-oncogene protein (Homo sapiens) (UniProt P01106). The assay can be described thus: ATG_Myc_CIS: Attagene CIS-FACTORIAL HepG2 Assay for human Myelocytomatosis (Myc) Proto-Oncogene Transcription Factor (AID 2282990). The conditions noted are these: HepG2, Attagene cis-reporter transcription factor activity; actives raise or lower the signal. The essentials:
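Fluorescence intensity of reporter-specific cDNA fragments, separated by capillary electrophoresis, gives the signal. Transfected HepG2 cells carrying cis-promoter reporter constructs are incubated with compound for 24 h; DMSO serves as baseline.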

Assay [3] can be described thus: ATG_NF_kB_CIS: Attagene CIS-FACTORIAL HepG2 Assay for human Nuclear Factor Kappa B (NF-kB) (AID 2282991). The conditions noted are these: HepG2 Attagene cis-factorial NF-kB reporter mRNA; actives raise or lower the signal. The essentials: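 HepG2 cells transiently transfected with multiplexed cis-element reporter units measuring endogenous transcription factor activity; reporter mRNA read 24 h after dosing by RT-PCR, fluorescent labelling, HpaI digestion and capillary electrophoresis. Bidirectional fit against DMSO baseline.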

Assay [4] is described as follows: ATG_NRF2_ARE_CIS: Attagene CIS-FACTORIAL HepG2 Assay for human Nuclear Factor Erythroid 2 Related Factor 2 (NFR2) response to Antioxidant Response Elements (ARE) (AID 2282992). The conditions noted are these: HepG2 Attagene ARE/NRF2 reporter, transcription factor activity; actives raise or lower the signal. An outline of the steps:
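Endogenous transcription factor activity read out as reporter transcript levels (RT-PCR plus capillary electrophoresis, fluorescence) in transiently transfected HepG2 cells. Measured at 24 h after dosing; gain or loss of signal fitted versus DMSO.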

Assay [5] in a line: ATG_Oct_MLP_CIS: Attagene CIS-FACTORIAL HepG2 Assay for human Octamer-Binding Transcription Factor (Oct) (AID 2282993). The conditions noted are these: HepG2 Attagene cis-factorial Oct reporter, mRNA; actives raise or lower the signal. The essentials:
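After 24 h compound exposure, transfected HepG2 cells were lysed for total RNA; reporter-specific cDNA was PCR-amplified, fluorescently labelled and sized by capillary electrophoresis. Bidirectional curve fitting used DMSO as baseline.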

Assay [6] in a line: BSK_3C_TissueFactor: BioMAP Diversity Plus: 3C Assay for Tissue Factor Biomarker Activity (AID 2282997). Conditions: BioMAP 3C HUVEC, tissue factor biomarker readout; actives raise or lower the signal. An outline of the steps: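 Readout: Tissue Factor ELISA. Cells: human primary umbilical vein endothelium. Time: 24 h after dosing. Analysis: bidirectional fit, DMSO baseline.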

Assay [7] in a line: BSK_3C_uPAR: BioMAP Diversity Plus: 3C Assay for Urokinase-type plasminogen activator receptor (uPAR) Biomarker Activity (AID 2282998). Conditions: BioMAP 3C HUVEC, uPAR biomarker ELISA; actives raise or lower the signal. The essentials:
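Values derive from bidirectional curve fitting relative to DMSO, which served as baseline of activity. uPAR was measured by ELISA in human umbilical vein endothelial primary cultures 24 h after compound addition.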
(An ELISA detects its analyte on a solid surface through an enzyme-linked reagent.)

A short description of assay [8]: BSK_3C_VCAM1: BioMAP Diversity Plus: 3C Assay for Vascular cell adhesion molecule 1 (VCAM1) Biomarker Activity (AID 2282999). Conditions: BioMAP 3C HUVEC, VCAM1 ELISA, cytokine-stimulated; actives raise or lower the signal. The essentials: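 HUVEC primary cells, 24 h compound exposure; VCAM-1 by ELISA; gain/loss of signal fitted bidirectionally vs DMSO baseline.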

Assay [9] is described as follows: BSK_4H_Eotaxin3: BioMAP Diversity Plus: 4H Assay for Eotaxin 3 Biomarker Activity (AID 2283000).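 On outcome: CCL26 protein level quantified by ELISA in parallel with SRB cytotoxicity check.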 The conditions noted are these: primary human endothelial cells (HUVEC); actives raise or lower the signal. An outline of the steps: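 HUVEC, 24 h post-dose, ELISA for Eotaxin-3/CCL26. Gain or loss of signal fitted bidirectionally vs DMSO baseline.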
Assay [10] has as its target human Peroxisome Proliferator-activated Receptor alpha (PPARa), PPARA (gene 5465) (UniProt Q07869). The assay can be described thus: ATG_PPARa_TRANS: Attagene TRANS-FACTORIAL HepG2 Assay for human Peroxisome Proliferator-activated Receptor alpha (PPARa) (AID 2283001; active means hit-call score of the fitted dose curve at least 0.9, where 1 is the maximum;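 on AC50: potency for gain of reporter signal over DMSO so agonist or activator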). An outline of the steps:
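HepG2, transient MRTU transfection, 24 h treatment. RT-PCR → FAM labelling → capillary electrophoresis. Fit vs DMSO, positive direction.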

Read-out in assay [11]: Intercellular Adhesion Molecule 1 (ICAM1), ICAM1 (gene 3383)
The assay can be described thus: BSK_3C_ICAM1: BioMAP Diversity Plus: 3C Assay for Intercellular Adhesion Molecule 1 (ICAM1) Biomarker Activity (AID 2283003). Conditions: primary human endothelial cells (HUVEC); actives raise or lower the signal. An outline of the steps:
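ELISA readout of ICAM1 in human umbilical vein endothelial cells in the 3C system, taken 24 h post-dose. Gain or loss of signal versus DMSO was fitted in both directions, with SRB total-protein staining run in parallel.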

The target in assay [12] is human Retinoic Acid Receptor beta (RARb), RARB (gene 5915) (UniProt P10826). The assay can be described thus: ATG_RARb_TRANS: Attagene TRANS-FACTORIAL HepG2 Assay for human Retinoic Acid Receptor beta (AID 2283004; active means hit-call score of the fitted dose curve at least 0.9, where 1 is the maximum). The essentials:
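HepG2 cells transiently transfected with multiplexed GAL4-UAS reporter units expressing chimeric NR–Gal4 fusions; 24 h compound exposure. Reporter mRNA quantified by RT-PCR, 6-FAM labelling, HpaI digestion and capillary electrophoresis; gain-of-signal fitted against DMSO baseline.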

Assay [13] has as its target Retinoic acid receptor alpha (Homo sapiens) (UniProt P10276). Put plainly: ATG_RARa_TRANS: Attagene TRANS-FACTORIAL HepG2 Assay for human Retinoic Acid Receptor alpha (RARa) (AID 2283005; active means hit-call score of the fitted dose curve at least 0.9, where 1 is the maximum). An outline of the steps:
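HepG2 transiently transfected with multiplex GAL4-UAS reporter units including a human RARa–GAL4 chimera; 24 h compound exposure. Reporter mRNA quantified by RT-PCR, 6-FAM labeling and capillary electrophoresis; gain of signal versus DMSO.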

Assay [14] can be described thus: BSK_3C_Proliferation: Cell Proliferation Assessment in the BioMAP Diversity Plus: 3C Assay (AID 2283006).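 On AC50: potency may reflect either rise or fall in cell number versus DMSO.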 Conditions: primary human endothelial cells (HUVEC). The essentials: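 Proliferation as total protein: sulforhodamine B (0.1%) stain of TCA-fixed subconfluent human umbilical vein endothelial cells, absorbance 560 nm, 48 h after dosing. Activity fitted in both directions against DMSO baseline.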

The target in assay [15] is human Retinoic Acid Receptor gamma (RARg), RARG (gene 5916) (UniProt P13631). The assay can be described thus: ATG_RARg_TRANS: Attagene TRANS-FACTORIAL HepG2 Assay for human Retinoic Acid Receptor gamma (RARg) (AID 2283009; active means hit-call score of the fitted dose curve at least 0.9, where 1 is the maximum). The essentials:
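Transactivation of exogenous RARg-Gal4 fusion measured as reporter transcript induction after 24 h in transfected HepG2 cells. RNA reverse-transcribed, amplified, fluorescently labeled and resolved by capillary electrophoresis; increase relative to DMSO.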

Assay [16] deals with Peroxisome proliferator-activated receptor gamma (Homo sapiens) (UniProt P37231). Put plainly: ATG_PPARg_TRANS: Attagene TRANS-FACTORIAL HepG2 Assay for human Peroxisome Proliferator-activated Receptor-gamma (PPARg) (AID 2283007; active means hit-call score of the fitted dose curve at least 0.9, where 1 is the maximum). An outline of the steps:
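HepG2 cells transiently transfected with multiplexed GAL4-UAS reporter units and exogenous chimeric NR-Gal4 proteins; reporter mRNA quantified after 24 h compound exposure by RT-PCR, fluorescent labelling, HpaI digestion and capillary electrophoresis; gain-of-signal fitted versus DMSO baseline.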

Assay [17] concerns the target human Peroxisome Proliferator-activated Receptor delta (PPARd), PPARD (gene 5467) (UniProt Q03181). The assay can be described thus: ATG_PPARd_TRANS: Attagene TRANS-FACTORIAL HepG2 Assay for human Peroxisome Proliferator-activated Receptor delta (PPARd) (AID 2283002; active means hit-call score of the fitted dose curve at least 0.9, where 1 is the maximum). An outline of the steps: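 Fluorescence from capillary electrophoresis of labelled RT-PCR reporter fragments gives the signal; DMSO sets baseline. Cells: HepG2 transiently carrying GAL4-UAS reporter units plus chimeric nuclear receptor-Gal4 proteins, exposed to chemicals for 24 h.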

Assay [18] has as its target Nuclear receptor subfamily 1 group I member 2 (Homo sapiens) (UniProt O75469). Put plainly: ATG_PXR_TRANS: Attagene TRANS-FACTORIAL HepG2 Assay for human Pregnane X Receptor (PXR) (AID 2283008; active means hit-call score of the fitted dose curve at least 0.9, where 1 is the maximum). An outline of the steps:
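Transactivation by exogenous PXR–GAL4 fusion measured as reporter transcript induction after 24 h compound treatment of transfected human HepG2 cells. Read-out via RT-PCR and capillary electrophoresis of labelled fragments, fitted upward relative to DMSO.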

Assay [19] deals with Cellular tumor antigen p53 (Homo sapiens) (UniProt P04637). Put plainly: ATG_p53_CIS: Attagene CIS-FACTORIAL HepG2 Assay for human p53 Transcription Factor (AID 2282994). Conditions: HepG2 p53 cis-element reporter, Attagene mRNA; actives raise or lower the signal. An outline of the steps: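 Endogenous p53 activity read in transiently transfected HepG2 from a cis-element-driven reporter transcript after 24 h exposure. RNA reverse-transcribed, PCR-amplified, fluorescently labelled and sized by capillary electrophoresis; gain or loss fitted against DMSO baseline.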
Sequence of Cellular tumor antigen p53 (Homo sapiens) (P04637 whole entry, looked up): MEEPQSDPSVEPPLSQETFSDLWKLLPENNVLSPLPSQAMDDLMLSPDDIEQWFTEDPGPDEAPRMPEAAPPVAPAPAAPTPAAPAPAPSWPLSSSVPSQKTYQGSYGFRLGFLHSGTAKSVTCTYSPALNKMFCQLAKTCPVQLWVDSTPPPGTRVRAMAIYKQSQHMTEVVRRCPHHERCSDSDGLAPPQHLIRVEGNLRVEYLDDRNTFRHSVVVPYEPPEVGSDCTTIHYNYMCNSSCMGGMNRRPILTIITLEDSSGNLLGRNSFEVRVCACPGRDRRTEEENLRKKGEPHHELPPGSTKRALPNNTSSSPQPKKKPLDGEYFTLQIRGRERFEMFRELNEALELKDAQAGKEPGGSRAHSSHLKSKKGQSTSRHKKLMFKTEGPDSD

Sequence of Nuclear receptor subfamily 1 group I member 2 (Homo sapiens) (O75469 whole entry, looked up, the tested form may be a part): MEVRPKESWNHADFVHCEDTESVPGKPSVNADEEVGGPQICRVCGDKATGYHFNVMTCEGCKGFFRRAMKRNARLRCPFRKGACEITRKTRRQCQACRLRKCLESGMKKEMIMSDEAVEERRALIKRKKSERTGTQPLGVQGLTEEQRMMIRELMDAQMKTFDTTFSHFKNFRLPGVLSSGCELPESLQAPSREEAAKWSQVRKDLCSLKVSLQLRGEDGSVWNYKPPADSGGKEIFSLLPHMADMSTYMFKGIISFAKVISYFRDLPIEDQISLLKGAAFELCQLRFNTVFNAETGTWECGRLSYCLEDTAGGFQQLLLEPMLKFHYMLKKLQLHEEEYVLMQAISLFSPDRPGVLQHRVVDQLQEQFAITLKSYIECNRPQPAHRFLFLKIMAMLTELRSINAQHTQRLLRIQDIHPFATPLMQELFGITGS
Sequence of Peroxisome proliferator-activated receptor gamma (Homo sapiens) (P37231 whole entry, looked up, the tested form may be a part): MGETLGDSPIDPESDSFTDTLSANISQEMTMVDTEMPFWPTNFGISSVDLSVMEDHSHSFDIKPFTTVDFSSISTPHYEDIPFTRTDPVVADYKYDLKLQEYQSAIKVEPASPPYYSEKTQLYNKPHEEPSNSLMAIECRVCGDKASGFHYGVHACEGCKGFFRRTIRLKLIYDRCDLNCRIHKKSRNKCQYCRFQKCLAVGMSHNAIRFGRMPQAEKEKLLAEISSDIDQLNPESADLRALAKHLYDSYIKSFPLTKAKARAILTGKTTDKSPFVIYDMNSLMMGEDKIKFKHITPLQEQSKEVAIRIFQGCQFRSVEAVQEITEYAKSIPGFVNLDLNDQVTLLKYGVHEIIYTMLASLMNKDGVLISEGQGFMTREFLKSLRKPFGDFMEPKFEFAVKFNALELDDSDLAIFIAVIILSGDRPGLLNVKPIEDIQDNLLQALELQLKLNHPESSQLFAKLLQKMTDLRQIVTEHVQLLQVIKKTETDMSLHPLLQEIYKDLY
Sequence of Myc proto-oncogene protein (Homo sapiens) (P01106 whole entry, looked up, the tested form may be a part): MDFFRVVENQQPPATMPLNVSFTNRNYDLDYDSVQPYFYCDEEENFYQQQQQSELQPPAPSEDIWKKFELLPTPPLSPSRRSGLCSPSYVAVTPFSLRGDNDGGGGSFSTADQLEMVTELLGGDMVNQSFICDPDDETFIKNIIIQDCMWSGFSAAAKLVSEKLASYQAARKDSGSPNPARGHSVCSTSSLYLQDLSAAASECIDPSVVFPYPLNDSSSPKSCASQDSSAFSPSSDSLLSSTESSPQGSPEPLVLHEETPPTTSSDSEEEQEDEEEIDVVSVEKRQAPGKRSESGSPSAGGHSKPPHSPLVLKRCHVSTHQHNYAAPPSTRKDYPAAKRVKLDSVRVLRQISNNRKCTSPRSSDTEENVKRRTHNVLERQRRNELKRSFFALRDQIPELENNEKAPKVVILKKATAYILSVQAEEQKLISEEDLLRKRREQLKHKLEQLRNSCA
Sequence of human Peroxisome Proliferator-activated Receptor alpha (PPARa), PPARA (gene 5465) (Q07869 whole entry, looked up): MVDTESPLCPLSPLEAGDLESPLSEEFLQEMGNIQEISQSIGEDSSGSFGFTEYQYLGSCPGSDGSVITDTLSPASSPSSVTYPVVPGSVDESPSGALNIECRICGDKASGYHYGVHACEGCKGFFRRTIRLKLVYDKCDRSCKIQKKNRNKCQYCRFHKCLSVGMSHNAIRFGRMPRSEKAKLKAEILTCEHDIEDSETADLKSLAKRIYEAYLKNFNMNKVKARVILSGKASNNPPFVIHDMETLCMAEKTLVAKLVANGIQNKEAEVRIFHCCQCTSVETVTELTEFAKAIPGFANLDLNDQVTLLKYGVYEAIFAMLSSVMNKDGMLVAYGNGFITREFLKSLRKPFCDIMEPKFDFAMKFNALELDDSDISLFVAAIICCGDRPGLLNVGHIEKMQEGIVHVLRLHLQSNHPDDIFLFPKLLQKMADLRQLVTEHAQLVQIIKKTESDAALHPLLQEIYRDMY
Sequence of human Retinoic Acid Receptor gamma (RARg), RARG (gene 5916) (P13631 whole entry, looked up, the tested form may be a part): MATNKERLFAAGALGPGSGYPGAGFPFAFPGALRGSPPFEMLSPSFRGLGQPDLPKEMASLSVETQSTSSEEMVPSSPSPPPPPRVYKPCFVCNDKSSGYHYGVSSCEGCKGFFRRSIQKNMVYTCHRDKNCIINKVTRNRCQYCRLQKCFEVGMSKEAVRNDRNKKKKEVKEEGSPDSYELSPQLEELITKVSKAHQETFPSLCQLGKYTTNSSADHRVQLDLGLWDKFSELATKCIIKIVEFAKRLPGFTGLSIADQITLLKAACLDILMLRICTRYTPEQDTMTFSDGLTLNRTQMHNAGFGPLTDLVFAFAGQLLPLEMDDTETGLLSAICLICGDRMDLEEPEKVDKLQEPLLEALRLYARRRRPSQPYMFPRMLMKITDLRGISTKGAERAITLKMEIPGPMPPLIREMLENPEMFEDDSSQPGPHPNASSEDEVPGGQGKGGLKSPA
Sequence of Retinoic acid receptor alpha (Homo sapiens) (P10276 whole entry, looked up, the tested form may be a part): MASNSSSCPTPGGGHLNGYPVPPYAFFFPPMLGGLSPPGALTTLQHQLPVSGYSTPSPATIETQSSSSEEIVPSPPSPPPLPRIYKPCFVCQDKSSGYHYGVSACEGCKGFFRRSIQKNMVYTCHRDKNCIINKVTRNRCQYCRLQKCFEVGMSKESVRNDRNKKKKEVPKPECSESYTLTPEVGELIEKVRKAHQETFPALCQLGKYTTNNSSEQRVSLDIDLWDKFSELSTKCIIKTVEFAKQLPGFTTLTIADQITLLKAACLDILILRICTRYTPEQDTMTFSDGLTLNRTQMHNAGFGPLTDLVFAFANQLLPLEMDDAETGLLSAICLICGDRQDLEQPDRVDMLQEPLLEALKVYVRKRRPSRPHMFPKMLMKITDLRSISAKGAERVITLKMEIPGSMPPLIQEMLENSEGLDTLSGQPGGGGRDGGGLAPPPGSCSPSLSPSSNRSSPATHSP
Sequence of human Retinoic Acid Receptor beta (RARb), RARB (gene 5915) (P10826 whole entry, looked up, the tested form may be a part): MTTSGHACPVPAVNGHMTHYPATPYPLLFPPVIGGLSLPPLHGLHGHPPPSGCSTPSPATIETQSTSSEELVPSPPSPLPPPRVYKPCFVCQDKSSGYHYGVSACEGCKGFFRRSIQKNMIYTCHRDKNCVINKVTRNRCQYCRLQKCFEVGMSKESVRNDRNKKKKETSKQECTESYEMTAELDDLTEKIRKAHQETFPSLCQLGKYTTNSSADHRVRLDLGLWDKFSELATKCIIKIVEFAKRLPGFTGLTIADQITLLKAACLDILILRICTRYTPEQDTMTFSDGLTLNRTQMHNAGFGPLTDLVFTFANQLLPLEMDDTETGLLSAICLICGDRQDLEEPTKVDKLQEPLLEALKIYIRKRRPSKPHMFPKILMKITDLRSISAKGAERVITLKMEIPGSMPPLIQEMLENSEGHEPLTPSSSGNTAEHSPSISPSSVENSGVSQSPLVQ
Sequence of human Peroxisome Proliferator-activated Receptor delta (PPARd), PPARD (gene 5467) (Q03181 whole entry, looked up, the tested form may be a part): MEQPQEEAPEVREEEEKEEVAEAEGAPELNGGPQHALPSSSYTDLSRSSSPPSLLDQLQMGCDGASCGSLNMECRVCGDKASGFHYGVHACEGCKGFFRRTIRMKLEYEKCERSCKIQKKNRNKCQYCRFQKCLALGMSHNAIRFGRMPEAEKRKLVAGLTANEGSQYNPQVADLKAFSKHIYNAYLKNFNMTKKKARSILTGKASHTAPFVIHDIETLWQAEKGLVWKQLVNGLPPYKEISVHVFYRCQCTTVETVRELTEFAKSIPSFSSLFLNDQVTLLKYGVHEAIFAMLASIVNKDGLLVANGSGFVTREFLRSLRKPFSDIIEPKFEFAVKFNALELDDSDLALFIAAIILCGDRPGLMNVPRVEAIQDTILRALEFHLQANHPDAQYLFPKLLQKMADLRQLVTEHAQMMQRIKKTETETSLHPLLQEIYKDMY

As for `O=C(O)C1(c2ccc3c(c2)OC[C@H](Cc2ccc(-c4ccccc4)cc2)[C@H]3O)CCCC1`, the compound was called inactive in assay [1], in assay [2], in assay [3], in assay [5], in assay [6] and in assay [9]. In addition, the outcome in [11], in [12], in assay [13] and in assay [15] was inactive. The AC50 is 8.26 µM (active) in [4]; 29.9 µM (active) in assay [7]; 20 µM (active) in assay [8]; 11 µM (active) in [10]; 13.2 µM (active) in assay [14].
On to `Oc1cc(Cl)c(Cl)cc1Cl`, for which the half-maximal activity concentration (AC50) in assay [1] is 66.4 µM (active); in [2] it was 152 µM (active); in [5], 66.2 µM (active); in assay [6] it was 20 µM (active); in [7], 14.7 µM (active); in assay [9], 27.6 µM (active). Further, the concentration at half-maximal activity (AC50) in [16] is 55.9 µM (active). For the same compound, the call in assay [3], in assay [4], in assay [8] and in assay [10] was inactive.
For the compound `CC(C)(C)c1ccccc1O`, the AC50 was 100 µM (active) in [1], 164 µM (active) in assay [3], 138 µM (active) in [5] and 15.4 µM (active) in [18]. The compound was classed as inactive in assay [2], in assay [4], in assay [6], in assay [7], in assay [8] and in assay [9]. Also, the call in assay [10], in assay [17], in assay [11], in [14] and in assay [16] was inactive.
For the compound `[F][Sn]([c]1ccccc1)([c]1ccccc1)[c]1ccccc1`, the half-maximal activity concentration (AC50) in assay [1] was 0.312 µM (active); in assay [2], 2.12 µM (active); in [3] it was 0.685 µM (active); in [5] it was 0.335 µM (active); in assay [19] it was 316 nM (active); in assay [16] it was 0.0401 µM (active). Besides, the result in assay [4] and in assay [18] was inactive.
For `O=S1OC[C@@H]2[C@H](CO1)[C@]1(Cl)C(Cl)=C(Cl)[C@@]2(Cl)C1(Cl)Cl` (stereo partly drawn), the call in assay [1], in assay [2], in [3], in assay [4], in assay [19] and in [13] was inactive. Moreover, in [15], the compound was classed as inactive. Besides, the AC50 in assay [5] was 100 µM (active); in assay [18], 4.5 µM (active).

By AC50 is commonly meant the midpoint of the concentration-response curve, whichever way the signal moves.
